Records with an inconclusive call do not appear. Active and inactive are the calls of the source. The call rests on the fitted dose curve; in most records, active means well fitted cell-killing curve with a large enough effect; inconclusive means small, poorly fitted or top-dose-only effect; inactive means flat fitted curve, though single readings scatter.
Assay: HepG2 cells viability qHTS for Zika virus inhibitors (AID 1347168)
Settings: Zika counter-screen; series mostly up to 45.9 µM
Outline: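 Compounds were tested in concentration series on cells grown in DMEM containing 4% FBS. After 24 to 48 hours, cellular ATP was measured by luminescence with CellTiter Glo.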

SMILES	outcome
O=C(Nc1ccc(Br)cc1)c1cc(Br)cc(Br)c1O	inactive
C[C@]12CC[C@@H]3c4ccc(OC(=O)N(CCCl)CCCl)cc4CC[C@H]3[C@@H]1CC[C@@H]2O	inactive
O=c1c(C2CC(c3ccc(-c4ccc(Br)cc4)cc3)Cc3ccccc32)c(O)sc2ccccc12 (stereo not drawn)	inactive
